This note sets out measurements from PubChem BioAssay (NCATS).

Inconclusive results are not listed. A number with no mark means an inactive call. The source made the active and inactive calls. Calls follow the shape of the dose curve; as a rule, active = well fitted curve in the direction sought with a large enough effect; inconclusive = small, poorly fitted or top-dose-only effect, or another doubt; inactive = no such curve, though single readings can be large; an effect the other way counts as inactive or inconclusive.

A short description of test [1]: qHTS for Inhibitors of Plasmodium falciparum (DD2) proliferation (AID 504314).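 Also: parasite DNA measured by SYBR Green fluorescence after red cell lysis.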 A digest of the protocol:
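SYBR Green DNA-fluorescence growth assay: infected RBCs at 0.3% parasitemia, 2.5% hematocrit, 72 h compound exposure, 37C, 5% CO2; overnight lysis with dye at RT; normalized to 0.29 uM artemisinin and vehicle.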
(Quantitative high-throughput screening tests each substance at several concentrations.)

A short description of test [2]: qHTS for Inhibitors of Plasmodium falciparum (GB4) proliferation (AID 504315). Also: nearly all actives have a fitted effect of over 50% in size. Also: potency is read from the fitted curve at half-maximal effect. A digest of the protocol:
(§1)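 Parasite growth measured as SYBR Green DNA fluorescence (ex 485, em 535 nm) after overnight lysis following 72 h culture at 37 °C, 0.3% parasitemia, 2.5% hematocrit. Values normalized against DMSO and 0.29 uM artemisinin controls, with plate-stack correction.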

A short description of test [3]: qHTS for Inhibitors of Plasmodium falciparum (7G8) proliferation (AID 504316). Also: nearly all actives have a fitted effect of over 65% in size. Also: potency is read from the fitted curve at half-maximal effect. A digest of the protocol:
as §1

Test [4] in a line: qHTS for Inhibitors of Plasmodium falciparum (HB3) proliferation (AID 504318). Also: nearly all actives have a fitted effect of over 60% in size. Also: potency is read from the fitted curve at half-maximal effect. A digest of the protocol: as §1
Test [5] can be described thus: qHTS for Inhibitors of Plasmodium falciparum (CP250) proliferation (AID 504320). A digest of the protocol: as §1

Turning to `CCOC(=O)CN1C(=O)N[C@@H](c2ccccc2)[C@H](C(=O)OC)[C@H]1C`, the Potency entry in test [1], in test [2], in test [3], in test [4] and in test [5] was “inactive” each time.

As to `CCN1C(=O)N[C@@H](c2ccccc2)[C@H](C(C)=O)[C@H]1C`, the Potency entry in test [1], in test [2], in test [3], in test [4] and in test [5] was “inactive” each time.

On to `COC/C=C/C1=CC2=CC(=O)C(C)(OC(=O)c3cnc4ccccc4n3)C(=O)C2=CN1C(CO)CO` (stereo not drawn), for which the Potency entry in test [1], in test [2], in test [3], in test [4] and in test [5] was “inactive” each time.

For the compound `COC/C=C/C1=CC2=CC(=O)C(C)(OC(=O)c3cnc4ccccc4n3)C(=O)C2=CN1c1cccc(C#N)c1` (stereo not drawn), the Potency entry in test [1], in test [2], in test [3] and in test [4] was “inactive” in each case.

As for `COC(=O)C1=C(C)N(Cc2ccccc2)C(=O)N[C@H]1CCc1ccccc1`, the Potency result in test [1], in test [2], in test [3], in test [4] and in test [5] was “inactive” each time.

Turning to `CC(=O)[C@@H]1[C@@H](C)N(Cc2ccccc2)C(=O)N[C@H]1c1cccc(C(F)(F)F)c1`, the Potency result in test [1], in test [2], in test [3], in test [4] and in test [5] was “inactive” in each case.

With `COC(=O)C1=C(C(=O)OC)[C@@H]2N(Cc3ccccc3)c3ccccc3[C@@]23C[C@@H](C(=O)OC)N(C(=O)c2ccco2)C3=N1`, the Potency entry in test [1], in test [2], in test [3], in test [4] and in test [5] was “inactive” each time.

For the compound `CCCCC1=CC2=C(c3ccco3)C(=O)C(C)(OC(=O)c3ccc(OC)cc3)C(=O)C2=CN1c1ccccc1` (stereo not drawn), the Potency entry in test [1], in test [2], in test [3], in test [4] and in test [5] was “inactive” in each case.

`C[C@H]1Cc2c(-c3ccccc3)nc3c(c2CO1)CN(C(=O)C1CC1)CC3`: the Potency entry in test [1], in test [2], in test [3], in test [4] and in test [5] was “inactive” throughout.

As to `COC(=O)CCCC1=CC2=CC(=O)C(C)(OC(=O)c3cccs3)C(=O)C2=CN1C(CO)CO` (stereo not drawn), the Potency result in test [1], in test [2], in test [3], in test [4] and in test [5] was “inactive” throughout.

Regarding `COC(=O)N1C2=C(c3ccccc3[C@@H]1CC(=O)Nc1ccc3cc4ccccc4cc3c1)[C@@H]1C(=O)N(c3ccccc3)C(=O)[C@@H]1[C@H](C)C2`, the Potency result in test [1] was “inactive”. The results for the Potency in test [2], in test [3] and in test [4] were 1510 nM (active), 1900 nM (active) and 1690 nM (active), respectively.

With `COC/C=C/C1=CC2=CC(=O)C(C)(OC(=O)c3cnc4ccccc4n3)C(=O)C2=CN1C1CC1` (stereo not drawn), the Potency entry in test [1], in test [2], in test [3], in test [4] and in test [5] was “inactive” in each case.
